In PubChem BioAssay (NCI):
About 79,000 compounds went through this panel and 15% of them were active in at least one assay; those are over-represented in the sample as a whole. Calls of active or inactive are those of the source. No stated cut-off is given here; in the data, active means growth inhibition above about 70%; inactive means the rest.

Key:
[1] = NCI Yeast Anticancer Drug Screen. Data for the rad52 strain (AID 147);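 further: 0% = growth of vehicle-treated control cultures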; conditions: S. cerevisiae rad52 mutant growth inhibition, stronger effect = higher value
Outline: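 Vehicle-treated cultures served as the reference for growth inhibition of compound-exposed yeast bearing a DNA repair mutation.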

[2] = NCI Yeast Anticancer Drug Screen. Data for the wt1 strain (AID 149);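 further: 0% = growth of vehicle-treated wt1 cultures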; conditions: S. cerevisiae wt1 strain (SPY 50644) growth inhibition, stronger effect = higher value
Outline: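 wt1 yeast, compound-treated; % growth inhibition vs vehicle control.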

[3] = NCI Yeast Anticancer Drug Screen. Data for the rad50EPP+ strain (AID 151);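 further: 0% = growth of vehicle-treated control cultures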; conditions: S. cerevisiae rad50 mutant strain, stronger effect = higher value
Outline: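 In this screen, rad50EPP+ yeast were exposed to compounds. Growth inhibition was scored against vehicle-treated controls.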

[4] = NCI Yeast Anticancer Drug Screen. Data for the mgt1 strain (AID 153); conditions: S. cerevisiae mgt1 mutant growth inhibition, stronger effect = higher value
Outline: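 mgt1 strain exposed; growth vs vehicle control recorded as inhibition.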

[5] = NCI Yeast Anticancer Drug Screen. Data for the rad50 strain (AID 155);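 further: 0% = growth of vehicle-only cultures of the same strain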; conditions: S. cerevisiae rad50 strain growth inhibition, stronger effect = higher value
Outline: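 Genetically altered yeast (DNA repair pathway); compound treatment; growth inhibition vs vehicle ctrl.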

[6] = NCI Yeast Anticancer Drug Screen. Data for the mec2-1 strain (AID 157); conditions: S. cerevisiae mec2-1 strain, stronger effect = higher value
Outline: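 Vehicle-treated cultures served as reference for growth inhibition of compound-exposed mec2-1 yeast.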

[7] = NCI Yeast Anticancer Drug Screen. Data for the rad14 strain (AID 159);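 further: 0% = growth of vehicle-treated control cultures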; conditions: S. cerevisiae rad14 strain growth inhibition, stronger effect = higher value
Outline: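 Test compounds were applied to a repair-deficient yeast strain. Its growth was then compared with that of cultures given vehicle alone, and inhibition was expressed relative to those controls.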

[8] = NCI Yeast Anticancer Drug Screen. Data for the sgs1 mgt1 strain (AID 161);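 further: 0% = growth of cultures given vehicle only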; conditions: S. cerevisiae sgs1 mgt1 strain, stronger effect = higher value
Outline: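 Read-out: growth inhibition vs vehicle controls. Cells: mutant yeast strain deficient in DNA damage repair.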

[9] = NCI Yeast Anticancer Drug Screen. Data for the cln2 rad14 strain (AID 165);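 further: 0% = growth equal to vehicle treated cultures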; conditions: S. cerevisiae cln2 rad14 strain, stronger effect = higher value
Outline: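 Each compound was tested on cln2 rad14 yeast. Inhibition of growth was calculated against vehicle-exposed controls.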

[10] = NCI Yeast Anticancer Drug Screen. Data for the bub3 strain (AID 167); conditions: S. cerevisiae bub3 mutant strain, stronger effect = higher value
Outline: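 Yeast carrying a defined mutation is treated with each compound, and growth is compared with that of vehicle-exposed cells to give inhibition.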

[11] = NCI Yeast Anticancer Drug Screen. Data for the wt2 strain (AID 169);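 further: 0% = growth of vehicle-treated yeast cultures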; conditions: S. cerevisiae wt2 strain growth inhibition, stronger effect = higher value
Outline: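 Inhibition of yeast growth was determined after compound treatment, normalised to controls receiving only vehicle.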

[12] = NCI Yeast Anticancer Drug Screen. Data for the mlh1 strain (AID 171);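 further: 0% = growth of vehicle-treated control cultures of the same strain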; conditions: S. cerevisiae mlh1 strain growth inhibition, stronger effect = higher value
Outline: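 Vehicle-normalised growth inhibition of a repair- or checkpoint-altered yeast strain following compound treatment.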

[13] = NCI Yeast Anticancer Drug Screen. Data for the sgs1 strain (AID 173);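 further: 0% = growth of vehicle-only control cultures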; conditions: S. cerevisiae sgs1 mutant, stronger effect = higher value
Outline: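 Screen format: yeast with repair or checkpoint alterations, compound exposure, growth read relative to vehicle.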

[14] = NCI Yeast Anticancer Drug Screen. Data for the mlh1 rad18 strain (AID 175); conditions: S. cerevisiae mlh1 rad18 strain growth inhibition, stronger effect = higher value
Outline: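 Vehicle-treated cultures served as the reference for growth inhibition in a yeast strain carrying DNA damage repair alterations exposed to each compound.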

[15] = NCI Yeast Anticancer Drug Screen. Data for the rad18 strain (AID 177); conditions: S. cerevisiae rad18 mutant growth inhibition, stronger effect = higher value
Outline: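 Test articles were incubated with altered yeast defective in DNA damage repair. Results are given as inhibition of growth versus vehicle.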

[16] = at 5.0 µM (retest, dose inferred, filed as 0.5)
[17] = at 50.0 µM (retest, dose inferred, filed as 5.0)

Measured: growth inhibition

COc1ccc(N=C2C(=O)Nc3ccc(Br)cc32)cc1
inactive: [1]; at 1.2 µM 14% | [1]; at 3.7 µM 15% | [1]; at 11.0 µM 18% | [1]; at 33.0 µM 23% | [1]; at 100.0 µM 17% | [2]; at 1.2 µM 8% | [2]; at 3.7 µM 15% | [2]; at 11.0 µM 9% | [2]; at 33.0 µM 14% | [2]; at 100.0 µM 15% | [3]; at 1.2 µM -9% | [3]; at 3.7 µM 1% | [3]; at 11.0 µM -11% | [3]; at 33.0 µM 6% | [3]; at 100.0 µM -20% | [4]; at 1.2 µM 8% | [4]; at 3.7 µM -24% | [4]; at 11.0 µM -5% | [4]; at 33.0 µM 2% | [4]; at 100.0 µM 1% | [5]; at 1.2 µM -14% | [5]; at 3.7 µM -14% | [5]; [16] 50% | [5]; at 11.0 µM -23% | [5]; at 33.0 µM -11% | [5]; [17] 61% | [5]; at 50.0 µM 13.8% | [5]; at 100.0 µM -5% | [6]; at 1.2 µM -19% | [6]; at 3.7 µM -13% | [6]; [16] 48% | [6]; at 11.0 µM -19% | [6]; at 33.0 µM -26% | [6]; [17] 61% | [6]; at 50.0 µM 10.7% | [6]; at 100.0 µM -20% | [7]; at 1.2 µM -22% | [7]; at 3.7 µM -25% | [7]; at 11.0 µM -26% | [7]; at 33.0 µM -28% | [7]; at 100.0 µM -30% | [8]; [16] -15% | [8]; [17] 23% | [8]; at 50.0 µM 28.9% | [9]; [16] 54% | [9]; [17] 37% | [9]; at 50.0 µM -7.9% | [10]; at 1.2 µM -7% | [10]; at 3.7 µM -7% | [10]; [16] 32% | [10]; at 11.0 µM -2% | [10]; at 33.0 µM 2% | [10]; at 100.0 µM 50% | [11]; at 1.2 µM 19% | [11]; at 3.7 µM 1% | [11]; at 11.0 µM 9% | [11]; at 33.0 µM 20% | [11]; at 100.0 µM 11% | [12]; at 1.2 µM 6% | [12]; at 3.7 µM -3% | [12]; at 11.0 µM -19% | [12]; at 33.0 µM -24% | [12]; at 100.0 µM -18% | [13]; at 1.2 µM 1% | [13]; at 3.7 µM -10% | [13]; at 11.0 µM -5% | [13]; at 33.0 µM -16% | [13]; at 100.0 µM -11% | [14]; [16] 47% | [14]; [17] 55% | [14]; at 50.0 µM 27% | [15]; at 1.2 µM -25% | [15]; at 3.7 µM -36% | [15]; at 11.0 µM -39% | [15]; at 33.0 µM -30% | [15]; at 100.0 µM -28%
active: [10]; [17] 85% | [10]; at 50.0 µM 82.4%
